# hgDAF-12 ag: agonists of H. glycines DAF-12 nuclear receptor | HEK293 GAL4-hgDAF12 UAS-luciferase reporter, agonist luminescence; normalized to butyrate control | activation, % at 6.8 µM | 370,000 compounds, 1.8% hits;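 active means activation above a cutoff set at the mean of all screened compounds plus 3 SD, cut at about 10% in these data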;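 further: 0% = DMSO wells and 100% = sodium butyrate wells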
# DAX1 inh-1: NR0B1 (DAX1) inhibition; HEK293 Gal4-DAX1 luciferase reporter, luminescence; inhibition, % at 6.75 µM; AID 504766; P51843; 340,000 compounds, 0.99% hits;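 active means inhibition above the mean over all tested compounds plus 3 SD, cut at about 4.2% in these data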;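 further: 0% = DAX1-transfected cells with DMSO and 100% = empty-vector control cells with DMSO; inhibition shows as a rise in luminescence from relieved DAX1 repression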
# Target sequence (P51843 207-470 limits assumed): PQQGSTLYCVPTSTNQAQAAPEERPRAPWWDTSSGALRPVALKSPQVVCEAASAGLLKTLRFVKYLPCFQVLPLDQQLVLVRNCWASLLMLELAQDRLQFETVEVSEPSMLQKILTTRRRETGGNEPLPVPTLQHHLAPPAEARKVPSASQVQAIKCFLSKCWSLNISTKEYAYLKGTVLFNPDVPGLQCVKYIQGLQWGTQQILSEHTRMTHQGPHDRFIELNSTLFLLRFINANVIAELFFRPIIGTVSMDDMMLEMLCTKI
# SMARCA2 act: SMARCA2 function activation, primary screen. MG213 cells, MMTV-luciferase reporter, dexamethasone, overnight. activation, % at 9.1 µM. 370,000 compounds, 1% hits. AID 652017; in the data active means activation above about 7.8%;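 further: 0% = vehicle wells and 100% = reference activator wells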
# ssDAF-12 act: activates DAF-12 receptor from parasite S. stercoralis; activation, % at 6.8 µM; 370,000 compounds, 1% hits; AID 652126; HEK293 ssDAF-12/GRIP1 lit1-tk-luc reporter, luminescence; % of 3 µM dafachronic acid response;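 active means activation above the mean over all tested compounds plus 3 SD, cut at about 0.9% in these data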;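 further: 0% = DMSO-only wells and 100% = 3 µM delta7-dafachronic acid wells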
# DAX1 inh-2: DAX1 (NR0B1) inhibition, primary screen; 370,000 compounds, 1.1% hits; inhibition, % at 6.8 µM; AID 652010; HEK293T StAR-luciferase reporter, SF-1/DAX-1 repression relief;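 active means inhibition above the mean over all tested compounds plus 3 SD, cut at about 3.6% in these data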;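 further: 0% = DAX-1 cells with DMSO and 100% = cells lacking DAX-1 with DMSO; higher inhibition means more luminescence from relief of DAX-1 repression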
# hcDAF-12 act: activators of H. contortus DAF-12 nuclear receptor; 370,000 compounds, 1.4% hits; HEK293 hcDAF-12 lit1-tk-luc reporter, luminescence; 0% DMSO, 100% Δ7-dafachronic acid; AID 652067; activation, % at 6.8 µM;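 active means activation above the mean of all tested compounds plus 3 SD, cut at about 5.5% in these data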;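 further: 100% = response to 3 µM Δ7-dafachronic acid high control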
# * hit, by the source's call; nt = not tested or not shown. Hits are enriched below; roughly 4.8% of the tested compounds scored in any of these assays.
SMILES,hgDAF-12 ag,DAX1 inh-1,SMARCA2 act,ssDAF-12 act,DAX1 inh-2,hcDAF-12 act
O=c1cc(-c2ccccc2)oc2ccc(Cl)cc12,8.5,3.0,2.8,-1.1,3.9*,3.4
CCOC(=O)c1c(C)[nH]c(/C(C)=N/NC(=O)c2cccnc2)c1C,1.3,2.5,0.6,-0.4,1.1,1.8
O=C(CCCC(=O)OCC(=O)c1cccs1)Nc1ccc(F)cc1,-2.6,0.4,2.1,-1.9,0.5,1.0
COc1ccc(COc2ccc3c(C)cc(=O)oc3c2)cc1,11.5*,3.6,2.5,-0.8,1.0,0.4
COC(=O)c1ccc(NC(=O)c2ccc(OC(C)=O)c(OC)c2)cc1,9.3,-1.1,2.0,-1.6,4.0*,3.2
CCCC(=O)N1CCC1(C)C(=O)Nc1cc(-c2ccccc2)nn1C (centres undefined),11.7*,nt,5.0,0.0,3.9*,2.9
O=S(=O)(NNC(=S)Nc1ccc(S(=O)(=O)Nc2ncccn2)cc1)c1ccc(Br)cc1,2.7,0.2,-1.3,-0.9,1.3,2.2
CCc1c(C)nc(SCC(N)=O)c(C#N)c1C,1.0,-0.5,-1.0,-1.0,-0.1,-1.7
N#C/C(=C/c1ccc(-c2cc([N+](=O)[O-])ccc2Cl)o1)C(N)=O,-4.9,9.3*,-4.6,-1.8,-2.1,-2.0
O=C(c1cc(COc2ccc3c(c2)CCCC3)on1)N1CCCC1,9.5,3.6,6.9,0.8,4.0*,3.7
Cc1ccc(C(=O)Nc2cccc(N(C)S(C)(=O)=O)c2)cc1S(=O)(=O)Nc1ccccc1,-2.0,-0.2,-1.9,-1.1,-0.8,-2.2
Cc1ccc(N/C(=C\C(=O)c2ccccc2)C(=O)O)cc1,10.5*,1.4,2.1,1.1*,4.3*,3.0
NC(=O)CCn1ccc2ccccc21,1.4,1.6,4.8,-1.6,-1.0,1.1
CCN1CCCC1CNC(=O)Cn1nc(C)n2c(cc3cc(F)ccc32)c1=O (centres undefined),-1.3,1.4,-0.3,0.0,0.7,-0.5
O=C(Nc1ccc(O)cc1)C1CCCN1S(=O)(=O)c1ccc(F)cc1 (centres undefined),-1.7,4.6*,-0.4,-0.5,-0.7,-1.0
Clc1ccc(-c2nc(-c3ccncc3)no2)c(Cl)c1,7.9,4.9*,-0.5,-0.9,0.2,0.7
Cc1cccc(C(=O)NNC2=C(C(=O)C(F)(F)F)CCC2)c1O,11.9*,1.5,-0.1,0.0,0.6,3.4
COc1ccc(NC(=S)N(CCN(C)C)C(C)c2ccncc2)cc1Cl (centres undefined),-0.6,-0.4,-2.7,-1.7,0.6,-2.6
CN(C)S(=O)(=O)c1ccc(S(=O)(=O)N2CCN(CCC#N)CC2)cc1,-0.8,6.2*,-0.2,-1.3,-0.3,-0.8
O=c1c(O)c(-c2ccc(O)c(O)c2)oc2cc(O)cc(O)c12,11.8*,1.9,-0.7,-0.8,1.5,-2.2
O=C(NC(Cc1c[nH]c2ccccc12)C(=O)O)c1ccccc1 (centres undefined),1.2,0.7,3.9,1.2*,0.8,2.6
O=[N+]([O-])c1ccc(CSc2nnc(-c3cnccn3)o2)cc1,-0.8,3.8,4.0,-1.3,-0.1,-1.2
NC(=O)CSc1nnc(-c2ccc3c(c2)OCO3)o1,12.7*,nt,3.2,2.8*,3.2,2.9
Cc1nn(-c2ccccc2)c(N)c1C(O)(CSc1nccn1C)C(F)(F)F (centres undefined),0.8,-0.3,-2.5,0.9*,-0.2,-1.8
COc1ccc(-c2nc3ccc(Br)cn3c2Cc2cccc(Cl)c2)cc1OC,-0.4,nt,-2.8,-1.1,-0.1,-2.6
SMILES,hgDAF-12 ag,DAX1 inh-1,SMARCA2 act,ssDAF-12 act,DAX1 inh-2,hcDAF-12 act
CC1(C(=O)NS(=O)(=O)c2ccc(Cl)cc2)CCN1C(=O)C1(c2ccccc2)CCCC1 (centres undefined),-1.2,nt,6.9,-0.1,0.9,0.5
CCN(CC)CCNC(=O)/C(=C/c1cn(CC)c2ccccc12)NC(=O)c1cc(OC)c(OC)c(OC)c1,-1.0,-0.9,-3.1,-1.1,0.1,-0.7
COc1ccc(-c2cc(-c3ccccc3)c(-c3ccccc3)nn2)cc1,5.5,nt,5.2,0.1,0.8,3.4
O=C(Cc1ncc(C(F)(F)F)cc1Cl)NC1CC1,-0.9,1.9,-0.6,-1.0,-1.1,-0.3
CC1CCc2c(sc3ncn(CC(=O)N=Nc4c(O)[nH]c5ccccc45)c(=O)c23)C1 (centres undefined),3.3,4.6*,6.5,0.0,-0.1,3.5
O=c1cc(-c2cccs2)oc2ccc(Cl)cc12,10.3,5.3*,5.3,-0.5,0.9,4.9
O=C(O)CCC(=O)N1N=C(c2c(-c3ccccc3)c3cc(Cl)ccc3[nH]c2=O)CC1c1cccs1 (centres undefined),-3.9,0.0,-2.8,-1.1,-0.5,-0.2
Cc1ccc(NC(=O)Cn2nnc3ccccc32)cc1,9.5,nt,0.5,-0.2,2.4,4.6
